{
  "source": "PubChem BioAssay AID504386",
  "about": "(National Center for Advancing Translational Sciences (NCATS), 2011)",
  "note": "Records with an inconclusive call do not appear. Entries that show only a call come without a potency. Active and inactive are the calls of the source. The call rests on the fitted dose curve; in most records, active means well fitted curve in the direction sought with a large enough effect; inconclusive means small, poorly fitted or top-dose-only effect, or another doubt; inactive means no such curve, though single readings can be large or run the other way.",
  "data": [
    {"target": "Runt-related transcription factor 1 (Homo sapiens) + Core-binding factor subunit beta (Homo sapiens) (UniProt Q01196+Q13951)", "sequence (Q01196 whole entry, looked up)": "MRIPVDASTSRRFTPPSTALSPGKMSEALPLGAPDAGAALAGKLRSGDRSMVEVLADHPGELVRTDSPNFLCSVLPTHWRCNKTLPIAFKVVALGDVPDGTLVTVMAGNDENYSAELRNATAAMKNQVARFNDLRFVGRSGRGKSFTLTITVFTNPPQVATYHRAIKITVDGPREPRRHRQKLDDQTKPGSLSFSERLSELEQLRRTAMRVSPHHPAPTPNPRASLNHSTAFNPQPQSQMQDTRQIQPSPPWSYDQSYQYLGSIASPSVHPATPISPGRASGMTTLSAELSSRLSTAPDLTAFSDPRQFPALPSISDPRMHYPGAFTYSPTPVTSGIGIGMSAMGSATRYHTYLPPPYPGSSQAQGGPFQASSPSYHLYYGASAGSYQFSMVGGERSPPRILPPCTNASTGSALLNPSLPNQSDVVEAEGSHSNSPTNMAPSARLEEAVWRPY", "sequence (Q13951 whole entry, looked up)": "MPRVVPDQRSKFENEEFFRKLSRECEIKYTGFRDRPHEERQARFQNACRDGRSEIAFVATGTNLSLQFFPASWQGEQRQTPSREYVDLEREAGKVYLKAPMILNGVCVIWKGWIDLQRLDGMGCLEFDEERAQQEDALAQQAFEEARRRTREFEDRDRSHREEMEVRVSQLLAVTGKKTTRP", "experiment": "qHTS Assay for Compounds Blocking the Interaction Between CBF-beta and RUNX1 for the Treatment of Acute Myeloid Leukemia: SAR for Probe", "details": "AlphaScreen CBFb-His/RUNX1-biotin binding, biochemical; series mostly up to 136 µM", "from_the_text": "NIH Chemical Genomics Center [NCGC] NIH Molecular Libraries Probe Production centers Network [MLPCN] MLPCN Grant: X01MH083259-01 Assay Submitter (PI): Paul Liu NCGC Assay Overview: Core Binding Factor (CBF) abnormalities are associated with 20-25% of all acute myeloid leukemias (AML), of which 5-10% are further sub classified as acute myelomonocytic leukemia with eosinophilia, also known as M4Eo in the FAB classification scheme. This subtype of leukemia is usually associated with chromosome 16 inversion (p13:q22). Chromosome 16 inversion results in formation of the fusion oncogene CBFB-MYH11, which encodes the fusion protein CBF-beta-SMMHC. […] It has been hypothesized that the interference of CBF-beta and RUNX1 binding could have therapeutic implications for patients with CBF mediated leukemias. We developed a CBF-beta and RUNX1 binding assay in AlphaScreenTM format and optimized it for high throughput screening to search for inhibitors. The goal of this project is to screen MLPCN's compound collection (MLSMR) for identifying the inhibitors of the interaction between CBF-beta and RUNX1 proteins as research probes. If these probes work well in the animal models, the ultimate goal of this project is to development a new drug treatment for this disease. This assay can not be used to assess how apparent inhibitors interfere with protein binding, and whether inhibitors specifically bind to either protein. Disruption of this protein-protein interaction, through any mechanism, is the intended target activity. The present data set was run to confirm the activity of analogs to the probe in the primary screening assay.\nNCGC Assay Protocol Summary: Step, Parameter, Description (1) Reagent, 3 uL CBFb-His/RUNX1-biotin mix incubated together for 20 minutes at room temperature (30 nM each) (2) Compound or control, 23 nL compound stock solution (3) Incubation, 15 minutes at Room temperature (4) Reagent, 1 uL 50 ng each of beads (Nickel beads and streptavidin beads) (5) Incubation, 90 minutes at Room temperature (6) Detection, […], Envision reader in AlphaScreenTM mode Keywords: MLSMR, MLPCN, NIH Roadmap, qHTS, NCGC, Core binding factor, CBF, CBF-beta, Acute myeloid leukemia", "values": [
      {"smiles": "NCC(=O)Nc1ccc(Cl)cc1C(=O)c1ccc[nH]1", "Potency": "29.6 µM (active)"},
      {"smiles": "NCCCC[C@H](N)C(=O)Nc1ccc(Cl)cc1C(=O)c1ccc[nH]1", "Potency": "inactive"},
      {"smiles": "NCCC(=O)Nc1ccc(Cl)cc1C(=O)c1ccc[nH]1", "Potency": "inactive"},
      {"smiles": "C[C@H](N)C(=O)Nc1ccc(Cl)cc1C(=O)c1ccc[nH]1", "Potency": "inactive"},
      {"smiles": "CC(C)[C@H](N)C(=O)Nc1ccc(Cl)cc1C(=O)c1ccc[nH]1", "Potency": "inactive"},
      {"smiles": "CCC(=O)Nc1ccc(Cl)cc1C(=O)c1ccc[nH]1", "Potency": "inactive"}
    ]}
  ]
}
